In PubChem BioAssay (NCI) one finds growth inhibition data, which are given here for 21 compounds.

The nature of test [1]: NCI Yeast Anticancer Drug Screen. Data for the rad50 strain (AID 155).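 Further: 0% = growth of vehicle-only cultures of the same strain.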 To be noted: S. cerevisiae rad50 strain growth inhibition; at 50.0 µM; hits give high values. In outline:
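Vehicle-treated cultures provide the reference for the growth inhibition reported for compound-exposed, repair-deficient yeast.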

Test [2] can be described thus: NCI Yeast Anticancer Drug Screen. Data for the mec2-1 strain (AID 157). The following applies: S. cerevisiae mec2-1 strain, at 50.0 µM, hits give high values. In outline:
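Each compound was tested on mec2-1 yeast, a strain altered in DNA damage repair or cell cycle control. Growth inhibition is reported relative to vehicle.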

Test [3] is described as follows: NCI Yeast Anticancer Drug Screen. Data for the sgs1 mgt1 strain (AID 161).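 Further: 0% = growth of cultures given vehicle only.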 To be noted: S. cerevisiae sgs1 mgt1 strain, at 50.0 µM, hits give high values. In outline: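 Read-out: growth inhibition vs vehicle controls. Cells: mutant yeast strain deficient in DNA damage repair.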
A short description of test [4]: NCI Yeast Anticancer Drug Screen. Data for the cln2 rad14 strain (AID 165).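 Further: 0% = growth equal to vehicle treated cultures.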 To be noted: S. cerevisiae cln2 rad14 strain, at 50.0 µM, hits give high values. In short, it runs like this:
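Test compounds were added to cln2 rad14 yeast cultures; inhibition of growth was then determined by comparison with vehicle treatment.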

Test [5] is described as follows: NCI Yeast Anticancer Drug Screen. Data for the bub3 strain (AID 167). The following applies: S. cerevisiae bub3 mutant strain, at 50.0 µM, hits give high values. In outline:
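Mutant yeast screening strain plus compound; vehicle-treated cultures serve as the 0% inhibition reference.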

Test [6] can be described thus: NCI Yeast Anticancer Drug Screen. Data for the mlh1 rad18 strain (AID 175). The following applies: S. cerevisiae mlh1 rad18 strain growth inhibition; at 50.0 µM; hits give high values. In short, it runs like this: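 Inhibition values reflect reduced growth of mutant yeast versus vehicle-treated controls following compound exposure; the mutations affect DNA damage repair.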

The panel holds about 79,000 compounds, 15% with a hit somewhere; the sample as a whole holds those more often. A number with no mark means an inactive call. The source made the active and inactive calls. No stated cut-off is given here; in the data, active means growth inhibition above about 70%; inactive means the rest.

For `O=C(CN1C(=O)CC(c2ccccc2)(c2ccccc2)C1=O)N1CCN(CCO)CC1`, the growth inhibition in test [1] was -0.35%; in test [2], -4.6%; in test [3], -22.1%; in test [4] it was -5.25%; in test [5], -16.2%; in test [6], 2.3%.
As for `Cc1oc(C)c2c(N=Nc3ccc([N+](=O)[O-])cc3[N+](=O)[O-])c3ccccc3c(O)c12`, the growth inhibition in test [1] was 25%; in test [2], 25.1%; in test [3] it was 11.4%; in test [4], -27.6%; in test [5], 37.5%; in test [6] it was 49.6%.
Consider `Cn1c(=O)c2[nH]c(C3CC(=O)CC(c4nc5c([nH]4)c(=O)n(C)c(=O)n5C)N3)nc2n(C)c1=O` (stereo unspecified), for which the growth inhibition in test [1] is -1.75%; in test [2], 5.1%; in test [3], -14.4%; in test [4], 1.8%; in test [5] it was -27.4%; in test [6], 7.15%.
Take `CC1C2CC(C(C3C(=O)C4CC3C(C)(C)C4C)C2=O)C1(C)C` (stereo unspecified): the growth inhibition in test [1] was -13.1%; in test [2] it was -26.1%; in test [3] it was -43.2%; in test [4], -1%; in test [5], -27.4%; in test [6], -32.1%.
For `CN(Cc1ccccc1)C(=O)c1ccccc1C(=O)O`, the growth inhibition in test [1] was -9.2%; in test [2], -2.85%; in test [3] it was -4.75%; in test [4], -15.9%; in test [5], -4.95%; in test [6] it was 13.2%.
As for `CC(NC(=O)CNP(=O)(c1ccccc1)c1ccccc1)C(=O)NC(Cc1ccccc1)C(=O)OCc1ccccc1` (stereo unspecified), the growth inhibition was 9.8% in test [1]; 4.3% in test [2]; 20.1% in test [3]; -4.5% in test [4]; -9.55% in test [5]; 30.1% in test [6].
Turning to `CN(C)C(=O)c1cc2ccccc2[nH]1`, the growth inhibition in test [1] was 28.9%; in test [2], 16.4%; in test [3] it was 6.7%; in test [4], 12.8%; in test [5] it was 3.75%; in test [6], 20.2%.
`CCCCOc1c(Cl)cc(Cl)cc1-c1ccccc1`: the growth inhibition is 14.7% in test [1]; 9.6% in test [2]; 2.55% in test [3]; -18.2% in test [4]; 18.5% in test [5]; 2.25% in test [6].
Regarding `C=C(C)[N+]([O-])=NC`, the growth inhibition in test [1] was -6.75%; in test [2] it was 3.5%; in test [3], -2.8%; in test [4], 30.1%; in test [5], -10.8%; in test [6], 0.75%.
On to `CC(=O)S`, for which the growth inhibition in test [1] is -36.5%; in test [2], -18.4%; in test [3], -11.9%; in test [4], -24.2%; in test [5], 6.35%; in test [6] it was 5.7%.
In the case of `Cc1ccc(C(C)(C#N)Nc2ccccc2)cc1` (stereo unspecified), the growth inhibition in test [1] is -7.05%; in test [2] it was -1.8%; in test [3], -8.2%; in test [4] it was -25.2%; in test [5], -11.2%; in test [6], -0.45%.
Regarding `CCOC(=O)CC1(C)NC(=O)NC1=O` (stereo unspecified), the growth inhibition in test [1] was 4.35%; in test [2], 6.65%; in test [3] it was 8.45%; in test [4] it was -31.8%; in test [5], -4.4%; in test [6], 1%.
On to `Nc1cc2c3c(cccc3c1Br)C(=O)OC2=O`, for which the growth inhibition was 99.5% (active) in test [1]; 99.8% (active) in test [2]; 99.7% (active) in test [3]; 99.3% (active) in test [4]; 99.7% (active) in test [5]; 99.5% (active) in test [6].
In the case of `C1CSCCSCCCSC2CCCCC2SC1` (stereo unspecified), the growth inhibition is 22.1% in test [1]; -0.3% in test [2]; -8.35% in test [3]; 17.4% in test [4]; 5% in test [5]; 2.15% in test [6].
Consider `CSC(=S)n1nc(-c2cccs2)c(N=Nc2ccc([N+](=O)[O-])cc2)c1C(F)(F)F`, for which the growth inhibition in test [1] is 19.1%; in test [2] it was -3.75%; in test [3] it was 19.9%; in test [4], 12.2%; in test [5], 3.8%; in test [6], 0.85%.
`O=C1c2ccccc2C(=O)N1CCS(=O)(=O)CCS(=O)(=O)CCN1C(=O)c2ccccc2C1=O`: the growth inhibition in test [1] is -0.1%; in test [2], 4.95%; in test [3] it was -14.9%; in test [4], -37.5%; in test [5], -0.95%; in test [6] it was 4.5%.
Turning to `O=C(CC(=O)CC(O)(C(F)(F)F)C(F)(F)F)CC(O)(C(F)(F)F)C(F)(F)F`, the growth inhibition in test [1] was 73.1% (active); in test [2] it was 65.1%; in test [3], 79.8% (active); in test [4], 59%; in test [5] it was 55.9%; in test [6], 78.2% (active).
For the compound `CC(=O)NCCc1ccc2c(c1)[nH]c1ccccc12`, the growth inhibition is -1.9% in test [1]; -36% in test [2]; -8.75% in test [3]; 12.6% in test [4]; -17.1% in test [5]; -8.05% in test [6].
For the compound `O=C1c2ccccc2C(=O)N1C1Nc2ccccc2N1`, the growth inhibition is 20% in test [1]; 10.6% in test [2]; 9.3% in test [3]; -0.1% in test [4]; 16.7% in test [5]; 14.8% in test [6].
On to `COc1ccc(C2S/C(=C\c3cccc(OC)c3)C(=O)N2NC(=O)Cc2ccccc2)cc1` (stereo unspecified), for which the growth inhibition in test [1] was -12.8%; in test [2], -27.1%; in test [3], -2.75%; in test [4] it was -37.5%; in test [5], -19.4%; in test [6], -10.8%.
For the compound `COc1cc(O)c2c(c1)C(=O)C1=C(C2=O)[C@@H](C)OC(C)C1` (stereo partly specified), the growth inhibition in test [1] was -4.3%; in test [2], 10.2%; in test [3], 19.9%; in test [4], 11.1%; in test [5] it was 12.8%; in test [6] it was 19.8%.
